Screening data as filed in PubChem.
This is one part of a sample in which hits are shown more often than they occur.
Pf Dd2 growth = qHTS Primary assay for Inhibitors of Plasmodium falciparum Dd2 growth in vitro. P. falciparum Dd2 growth, SYBR Green, 72 h. Potency, µM (series often up to 28.9 µM), usual class: inhibitors. actives 4.3% (n = 120,000). AID 1347417, 2020; active = well fitted inhibition curve with a large enough effect; note: nearly all actives have a fitted effect of over 65% in size
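Readout: SYBR Green fluorescence, 485 nm excitation, 535 nm emission, after ~16 h lysis at 37C. Before that, Dd2-infected red cells (2.5% hematocrit) grew 72 h with compound, 29 uM top final concentration.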
Large screens that a line does not name were inactive.

Cc1cccc(NC(=O)CSc2nc(-c3cccc(C)c3)nc3c2Cc2c(CO)cnc(C)c2O3)c1	Pf Dd2 growth 8.9µM
Cc1ccc(NC(=O)Cn2cc3c(n2)CCCC3)c(C)c1	none
CN(Cc1cccc(C(F)(F)F)c1)C(=O)Cc1ccc(F)cc1	none
CN(Cc1nc(-c2ccncc2)no1)C1CCC2(CCNCC2)CC1	none
CCN(CC)c1ccc(NC(=O)Cn2c(C)c3cnn(-c4ccccc4)c(=O)c3c2C)c(C)c1	none
CC1(c2noc(C3(C)CCOCC3)n2)CCNCC1	none
COc1cccc(C(=O)N2CCCC(c3nn(-c4ccc(Cl)cc4)c(=O)[nH]3)C2)c1 (stereo not drawn)	none
COCCNC(=O)c1ccc(-c2ncc3cnc(-c4cccc(F)c4)cn23)cc1	none
Cc1cnc(CCNC(=O)C2(c3ccccc3)CC2)n1C1CCCCCC1	Pf Dd2 growth 2.24µM
Cc1cn2nc(C(=O)NCC(C)C)cc2c(N2CCCC2)n1	none
O=C([C@@H]1C[C@H](F)CN1S(=O)(=O)c1ccccc1F)N1CCc2ccccc2C1	none
COC[C@@H]1[C@H](NC(=O)c2ccc(OCCNC(C)=O)cc2)[C@@H]2CCO[C@H]12	none
Cc1cc(S(=O)(=O)N[C@@H]2CCOC[C@H]2OCc2cscn2)n(C)n1	none
COc1ccc(-c2nn(-c3ccccc3)cc2CN2CCC(F)CC2)c(F)c1	Pf Dd2 growth 11µM
COc1cccc(NC(=O)N2CC(C(=O)N(C)C)C3(CCOCC3)C2)c1 (stereo not drawn)	none
CCC1CCCCN1CCCNC(=O)c1cc2c(Cl)nc3ccc(C)cc3c2s1 (stereo not drawn)	Pf Dd2 growth 3.55µM
COc1ccc(N2CCN(S(=O)(=O)c3cc(Br)cc4c3N(C(=O)C3CC3)CC4)CC2)cc1	none
O[C@]1(c2ccccc2)CCN(Cc2ccncc2)C[C@H]1N1CCCC1	Pf Dd2 growth 0.71µM
COC(=O)[C@H](NC(=O)[C@@H]1C[C@H](NC(=O)Nc2ccc(OC)cc2)CN1C(=O)C=C(C)C)C(C)C	none
CN(Cc1cc(C[C@@H]2C[C@H](NCc3ccccn3)C2(C)C)no1)c1ccccc1	none
COc1ccc(OCCn2c(NC(=O)c3ccc(OC)cc3)nc3ccccc32)cc1	none
COC(=O)CC1c2cc(OC)c(OC)cc2CCN1C(=O)Nc1ccc(C)cc1Cl (stereo not drawn)	none
Cc1cc2ncc(C(=O)NCCc3ccccc3F)cn2n1	none
Cn1nc(C(=O)NC2CCCc3c2[nH]c2ccccc32)c2ccccc2c1=O (stereo not drawn)	Pf Dd2 growth 7.1µM
Cn1cc(CN2C[C@H](C(=O)Nc3ccccc3)C[C@@H]2c2cccc(C(F)(F)F)c2)cn1	none
OCC1(CCOc2ccccc2)CCCN(c2ncnc3sccc23)C1 (stereo not drawn)	none
O=C(c1ccncc1)N1CCCN(CCc2ccccc2)c2ccccc21	none
COc1ccc(C(C)=O)cc1CSc1nc(Nc2ccc(F)c(F)c2)c2ccccc2n1	Pf Dd2 growth 11µM
COc1ccc(C2=C(C(C)=O)Sc3nnc(-c4ccc(Cl)cc4)n3N2C(C)=O)cc1OC	Pf Dd2 growth 1.4µM
Cc1ccc(NC(=O)c2ccc3c(=O)n4nc(Nc5ccccc5C)sc4nc3c2)cc1C	none
O=C(c1ccccc1F)N1CCC2(CC1)N=C(c1ccccc1)NO2	none
COc1ccc(NC(=O)c2c(C)oc3ccc(O)c(CN4CCCCCC4)c23)cc1	Pf Dd2 growth 2.8µM
Cc1ccc2oc(=O)c3cnn(CC(=O)Nc4cccc(C(F)(F)F)c4)c3c2c1	Pf Dd2 growth 1.1µM
COc1ccc2ccc(OCc3nc(C(=O)NCc4csc(N)n4)co3)cc2c1	none
O=C(NCCc1ccc(Cl)cc1)c1nc(-c2ccccc2)c2ccccn12	none
COC(=O)CNC(=O)N1CC[C@H]2C(=O)NCCCCCCN(Cc3ccncc3)[C@@H]2C1	none
CCCCCOc1ccccc1Cn1c(=O)oc2ccc(C)cc21	none
CN(CC(=O)N1CCC(Cc2nc(C3CCOCC3)no2)CC1)S(=O)(=O)c1cnc[nH]1	none
CCCCCn1c(=O)[nH]c2cc(C(=O)N3CCN(c4ccccc4)CC3)ccc2c1=O	none
O=C(COc1ccccc1)N[C@H]1CO[C@H]2[C@@H]1OC[C@@H]2Nc1nccc(-c2cccc(F)c2)n1	none
CCCS(=O)(=O)N1CC[C@@H]2COCCN(Cc3ccccc3)[C@@H]2C1	none
Cc1nc(CCNC(=O)CCC2CCCC2)no1	none
CNc1cc(-c2ccccc2C(=O)N(C(C)C)C(C)C)nc(N)n1	none
CCc1noc([C@@H]2CC(F)(F)CN2C(=O)c2ncccn2)n1	none
CCc1noc(-c2cn(C3CCN(C(=O)c4ccc(OC)c(F)c4)C3)nn2)n1 (stereo not drawn)	none
COc1ccc(C(=O)Nc2nc3c(s2)C[C@@H]2[C@](C)(CO)[C@H](O)CC[C@@]2(C)[C@@H]3CC(=O)NCc2ccco2)cc1	Pf Dd2 growth 2µM
O=C(c1ccc(Br)o1)N1CCC(n2cnnc2C2CC2)CC1	none
O=C(c1ccncc1)N1CCC(Oc2nccnc2N2CCOCC2)C1 (stereo not drawn)	none
CCOCCOC1CCN(C(=O)c2ccc3cc[nH]c3c2)CC1	none
Cn1cc(CN2C[C@H](C(=O)NCc3cccc(F)c3)C[C@H]2c2cccc(C(F)(F)F)c2)cn1	Pf Dd2 growth 8.9µM
O=C(c1ccccc1Cl)N1CCN(c2cc(C(F)(F)F)ncn2)CC1	none
CCN1CCN(CCNC(=O)C2CCN(C(=O)N3CC4CC(C3)[C@H]3CCCC(=O)N3C4)CC2)CC1 (stereo partly drawn)	none
CCCCn1cc(S(=O)(=O)c2ccc(C)cc2)c(=O)c2cc(F)c(N3CCCCC3)cc21	none
Cc1nc(N2CCC(C(=O)O)(n3cccn3)CC2)cc(-n2cccn2)n1	none
CCOC(=O)c1c(C)[nH]c(CCC(=O)NCCCN2CCN(c3ccccc3F)CC2)c1C	Pf Dd2 growth 11µM
CSc1nc(Nc2ccc(C)cc2C)cc(-c2ccccc2)n1	none
COc1ccc(CCNC(=O)c2cc3c(N4CCCC4)nc(C)cn3n2)cc1OC	none
O=C(Nc1ccccc1)Nc1ccc([C@H]2OCC(=O)N(Cc3ccccc3)[C@@H]2CO)cc1	none
CCn1c(-c2ccc(S(=O)(=O)N3CCOCC3)cc2)csc1=Nc1ccc(C)c(Cl)c1	none
CN1C(=O)CS(=O)(=O)C12CCN(C(=O)c1cc(F)cc(F)c1)CC2	none
CNC(=O)NC[C@H]1CCN(Cc2ccc(OC)c(C)c2)C[C@H]1N(C)C	none
COc1ccc(C2C(C(=O)Nc3cccnc3)=C(C)Nc3nc(-c4ccccc4)nn32)cc1OC (stereo not drawn)	none
Cc1ccc(C)c(N2CCN(C(=O)c3cnn(C(C)(C)C)c3C3CCN(C(=O)OC(C)(C)C)CC3)CC2)c1	Pf Dd2 growth 8.9µM
COc1ccc(C2CC(=O)c3c([nH]c(C(=O)OCc4ccccc4)c3C)C2)cc1OC (stereo not drawn)	none
CCc1ccc2c(c1)NC(c1ccc(F)cc1)=NC(c1ccncc1)=N2	none
COc1ccc(C(=O)N2CCC3(CC2)N=C(c2cccc(Br)c2)NO3)c(OC)c1	none
Cc1cc(C)nc(SCc2ccc(C(=O)N3CC[C@@](C)(O)[C@@H](O)C3)o2)n1	none
O=C(c1cccc(F)c1)N1CCCC(Nc2ccc(F)cc2)C1 (stereo not drawn)	none
COc1ccccc1OCCNC(=O)C1CCCN(Cc2ccncc2)CCC(=O)NCC1 (stereo not drawn)	none
CNCC(=O)N1CCCC(c2cc(N3CCOCC3)nc(C)n2)C1 (stereo not drawn)	none
COc1ccc(NC(=O)N2CCC3(CC2)SCC(=O)N3c2ccc(F)cc2)cc1	none
